Compound activity (PubChem)
TROY signal inh – inhibitors of TROY-driven NF-kB signaling, primary screen, Q293 LMP1-TROYcd cells, NF-kB luciferase, uHTS. Q293 LMP1-TROYcd NF-kB luciferase reporter, 4 h. inhibition, % at 10 µM. hit rate 0.98% among 360,000;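 active = compounds whose plate-normalised and pattern-corrected inhibition of the luciferase reporter signal at the single screening dose is 50% or more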
aSyn 5UTR inh – MLPCN primary screen, SNCA 5' untranslated region | alpha-synuclein 5'UTR reporter, inhibitor activity | inhibition, % (tested at 7.5 µM) | hit rate 0.82% among 300,000; in the data active = inhibition above about 60%;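 also: H4 neuroglioblastoma cells stably carrying SNCA 5'UTR luciferase fusion; 0% = DMSO wells and 100% = positive control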
C8 TRAIL sens – viability loss with TRAIL in NB7+C8 cells, primary screen, TRAIL sensitizer project, cell-based, ATPlite luminescence; inhibition (viability loss, TRAIL sensitization), % at 10 µM; hit rate 1% among 360,000;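 active = compounds causing at least 50% loss of cell viability in the single-dose screen, relative to plate controls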
HIF-2a inh – HIF-2a reporter inhibitors, primary screen, luminescence, 786-0 RCC cells; 786-0 RCC cells HIF-2a reporter, luciferase luminescence, overnight; inhibition, % at 18.8 µM; hit rate 0.72% among 360,000; AID 624352, 2012;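 active = inhibition of the luminescence signal of 40% or more relative to plate controls, in a single-dose primary screen at 18.75 µM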
TWEAK-Fn14 inh – inhibitors of TWEAK-Fn14 signaling, primary screen, luciferase reporter cells, uHTS | TWEAK-stimulated Fn14 reporter cells, luciferase luminescence, 8 h | inhibition, % at 10 µM | hit rate 2% among 360,000; in the data active = inhibition above about 50%
HSP90 inh – HSP90 inhibitors, primary screen, cell lysate, luminescence. Heat shock protein HSP 90 (rabbit reticulocyte lysate; luciferase refolding). inhibition, % at 5.6 µM. Rabbit reticulocyte lysate, luciferase refolding luminescence, 3 h. hit rate 0.91% among 290,000;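 active = inhibition above the screen-wide mean plus 3 SD, computed separately per campaign, cut at about 16% in these data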;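 also: 0% = DMSO wells and 100% = 60 µM geldanamycin wells; inhibitors lower the luminescence because luciferase stays unfolded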
Mdm2 MdmX conf – retested Mdm2-MdmX interaction blockers, confirmation, cell-based, luminescence, single concentration, set 2. shares compounds with HIF-2a inh. SaOS-2 split-luciferase Mdm2/MdmX complementation. inhibition, % at 8 µM. hit rate 99% among 740. AID 504601, 2011;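 active = mean inhibition of the luminescence signal across two replicates at or above 26 percent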
Target sequence (O15151 whole entry, looked up): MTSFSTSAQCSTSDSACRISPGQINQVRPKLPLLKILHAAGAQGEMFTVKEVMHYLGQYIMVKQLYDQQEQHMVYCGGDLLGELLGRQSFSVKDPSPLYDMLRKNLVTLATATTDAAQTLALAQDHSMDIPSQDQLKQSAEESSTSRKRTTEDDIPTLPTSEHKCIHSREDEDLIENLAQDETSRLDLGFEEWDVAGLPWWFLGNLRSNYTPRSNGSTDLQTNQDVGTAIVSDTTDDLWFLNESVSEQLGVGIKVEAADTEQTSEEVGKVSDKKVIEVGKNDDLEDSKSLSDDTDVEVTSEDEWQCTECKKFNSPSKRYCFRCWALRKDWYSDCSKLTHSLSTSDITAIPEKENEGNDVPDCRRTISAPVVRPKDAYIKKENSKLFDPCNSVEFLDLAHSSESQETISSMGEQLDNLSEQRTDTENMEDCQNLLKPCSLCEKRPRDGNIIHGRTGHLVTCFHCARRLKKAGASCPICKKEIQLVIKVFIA
Target sequence (Q00987 whole entry, looked up): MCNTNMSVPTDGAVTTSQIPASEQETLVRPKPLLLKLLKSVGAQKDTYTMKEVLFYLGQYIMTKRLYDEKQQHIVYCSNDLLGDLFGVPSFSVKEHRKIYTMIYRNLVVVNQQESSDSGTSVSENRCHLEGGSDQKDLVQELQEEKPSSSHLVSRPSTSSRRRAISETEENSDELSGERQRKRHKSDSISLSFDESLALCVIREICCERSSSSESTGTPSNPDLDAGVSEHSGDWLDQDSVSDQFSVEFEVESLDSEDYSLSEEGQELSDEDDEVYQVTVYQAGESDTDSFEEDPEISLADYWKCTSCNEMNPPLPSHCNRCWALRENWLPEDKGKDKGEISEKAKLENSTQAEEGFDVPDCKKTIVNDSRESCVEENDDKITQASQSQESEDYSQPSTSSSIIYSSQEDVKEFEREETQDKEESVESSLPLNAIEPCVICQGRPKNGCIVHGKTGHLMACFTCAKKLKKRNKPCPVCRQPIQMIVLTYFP
HIF-2a inh conf – HIF-2a reporter inhibitor retest, confirmation, luminescence, 786-0 RCC cells; shares compounds with HIF-2a inh; HIF-2a luciferase reporter luminescence, overnight; inhibition, % at 18.8 µM; hit rate 56% among 1,800; AID 651580, 2012;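 active = mean inhibition across four replicates of at least 40 percent at the single tested concentration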
HIF-1a cs – HIF-1a luciferase reporter signal reduction – MiaPaCa-2 cells, single concentration, counter-screen for HIF-2a inhibitor project, confirmation | shares compounds with HIF-2a inh | inhibition, % at 18.8 µM | MiaPaCa-2 HIF-1a luciferase reporter, desferoxamine, overnight | AID 651589, 2012 | hit rate 72% among 1,800;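 active = mean inhibition of the reporter signal across four replicates at the single tested dose of 50% or more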
* marks the source's active call; other numbers are inactive results; ? = inconclusive; . = no result shown. The list is not random: actives were taken first. Their share in the collection is about 3.9%.

SMILES	TROY signal inh	aSyn 5UTR inh	C8 TRAIL sens	HIF-2a inh	TWEAK-Fn14 inh	HSP90 inh	HIF-2a inh conf	HIF-1a cs	others
COc1ccc(C=NNC(=S)Nc2ccc(F)cc2)cc1OC	78*	.	21	48*	46	.	6	38
CCN(CC)S(=O)(=O)c1cc([N+](=O)[O-])ccc1NNC(=O)Nc1ccc(Cl)c(Cl)c1	54*	?	19	14	59*	-5	.	.	Mdm2 MdmX conf=94*
CN(C)/C=C/C(=O)c1ccc2noc(-c3ccc(F)cc3)c2c1	-41	-8	-1	-10	-17	16	.	.
Oc1c(C(Nc2ccccn2)c2cccnc2)cc(Cl)c2cccnc12 (stereo not drawn)	-9	52	39	25	10	5	.	.
CC(=NNC(=S)Nc1ccccc1Cl)c1ccccn1	-3	.	7	-200	4	.	.	.
CCCn1c(=N)n(CC(=O)c2ccc(OCC(=O)OC)cc2)c2ccccc21	-18	-28	3	47*	-18	.	3	4
CNc1cc(-c2ccc(OC)c(OC)c2)ncn1	-39	.	20	-221	12	.	.	.
O=C(COC(=O)CCCOc1ccc(Cl)cc1Cl)NCc1ccc(F)cc1	3	38	-6	52*	0	4	46*	41
CC(C)c1nnc(NC(=O)c2nc(S(=O)(=O)Cc3ccc(F)cc3)ncc2Cl)s1	29	-43	94*	64*	99*	9	66*	107*	Mdm2 MdmX conf=103*
CC(=O)/C(=C/c1ccccc1)C(=O)Nc1ccccc1C	6	-28	19	92*	80*	-2	88*	103*
CCCCOC(=O)c1ccc(NC(=S)NC(=O)c2c(Br)c(C)nn2C)cc1	26	-22	-13	46*	42	-5	56*	19
CCOC(=O)c1c(C)[nH]c(C(=O)Nc2ccc(C)c(Cl)c2)c1C	.	-108	.	.	.	5	.	.
COC(=O)c1c(NC(=O)COc2ccc(Cl)cc2)sc2c1CC(C)(C)NC2(C)C	19	83*	73*	52*	-166	6	9	99*
C[C@H]1CCC(=O)N([C@H](CSc2ccc(Br)cc2)Cc2ccccc2)CC1	-3	.	7	6	-2	.	.	.
Cc1nnc(NC(=O)CSc2ncnc3scc(-c4ccccc4)c23)s1	22	6	-10	23	-1	3	.	.
CSc1nc2ccc(Cl)cc2[nH]1	-13	-50	6	-36	4	-3	.	.
O=C(Nc1cccnc1N1CCOCC1)c1cc2ccccc2oc1=O	-67	-33	0	-124	-13	.	.	.
C#CC(=O)N(c1ccc(OC)c(OC)c1)C(C(=O)NC1CCCC1)c1cccs1 (stereo not drawn)	11	36	90*	87*	61*	4	100*	105*	Mdm2 MdmX conf=102*
CCOC(=O)/C=C/C(=O)Nc1ccccc1-c1ccccc1NC(=O)/C=C/C(=O)OCC	-52	3	-4	55*	58*	0	14	45
Cc1ccccc1N1CCN(C2CCCN(C(=O)CSc3ccccn3)C2)CC1 (stereo not drawn)	-18	.	-1	-32	-37	.	.	.
CCc1ccc2nc(N(CCCN(C)C)C(=O)c3ccc(S(=O)(=O)N4CCc5ccccc5C4)cc3)sc2c1	-87	-11	80*	68*	-208	2	27	47
CC#CC[N+](C)(C)CCCCCCCCCCCC	45	8	40	52*	20	-3	39	72*
O=C1CCC2S/C(=C/Nc3ccc(C(F)(F)F)cc3)C(=O)N12 (stereo not drawn)	-37	99*	-3	97*	86*	9	98*	105*
COc1ccc(C(=O)N(C)CCOc2ccc(Cl)cc2)cc1S(=O)(=O)N1CCCC1	-7	.	-17	-1	-2	.	.	.
CCc1ccc2nc(N(CCCN(C)C)C(=O)c3ccc(S(=O)(=O)N(C)C4CCCCC4)cc3)sc2c1	-22	?	45	26	-30	9	.	.
SMILES	TROY signal inh	aSyn 5UTR inh	C8 TRAIL sens	HIF-2a inh	TWEAK-Fn14 inh	HSP90 inh	HIF-2a inh conf	HIF-1a cs	others
CC(=O)c1cccc(-c2ccnc3c2CC(C(=O)NCc2cccs2)O3)c1 (stereo not drawn)	19	.	18	-9	27	.	.	.
COc1cc(C)ccc1Oc1ccc([N+](=O)[O-])cc1	-7	.	-14	-54	-14	.	.	.
Cc1c(C(=O)Nc2ccc(-c3nnc4n3CCCCC4)cc2)oc2c1ccc1ccccc12	23	11	9	56*	44	-2	-51	106*
NCc1ccccc1	-5	.	-18	4	3	.	.	.
COc1ccc(-c2oc3ncnc(NCCN4CCOCC4)c3c2-c2ccc(OC)cc2)cc1	16	45	9	47*	33	2	30	90*
NC(=O)C1=C(c2ccccc2)c2ccccc2C1=O	40	.	3	51*	8	.	39	-3
O=C(NCCN1C(=O)S/C(=C\c2ccc(Cl)c([N+](=O)[O-])c2)C1=O)C1=COCCO1	57*	-44	55*	44*	64*	.	-2	104*
C=CCN1C(=O)N/C(=C/c2ccc(C)o2)C1=O	-10	12	-5	40*	0	0	-33	-13
CC(=O)[C@@]1(O)C(C)CC2C3C=C(C)C4=Cc5c(cnn5-c5ccccc5)C[C@]4(C)C3C(O)C[C@@]21C (stereo partly drawn)	53*	81*	11	67*	-35	1	34	95*
C=C1C(=O)[C@]23C[C@H]1CCC2[C@]1(C)CCC[C@@](C)(C(=O)O)C1C[C@@H]3O (stereo partly drawn)	59*	.	-7	88*	97*	.	91*	104*
C/C(Sc1nnc(Cc2ccccc2)o1)=C(\O)c1ccccc1	-7	.	-22	9	14	.	.	.
CCOC(=O)c1ccc(-c2ccc(N3C(c4ccsc4)=Cc4ccc(F)cc4C3c3c[nH]c4ccc(C#N)cc34)cc2)cc1F (stereo not drawn)	14	.	8	71*	53*	.	47*	41
COc1ccccc1OCCN1CSC(=S)N(C)C1	6	2	-3	88*	-45	3	23	103*
O=C(Nc1ccc2c(c1)OCCO2)C(c1ccnc2ccccc12)N1CCC(Cc2ccccc2)CC1 (stereo not drawn)	30	.	0	-58	11	.	.	.
COc1ccc(C)cc1NC(=O)COC(=O)C1COc2ccccc2O1 (stereo not drawn)	15	.	3	4	3	.	.	.
